Laboratory results reported in PubChem BioAssay (NCI).
Values joined by “and” are separate entries in the source; they are usually repeats but may differ in a detail not shown here. Identical values can stand only once. This is part of a sample that, as a whole, favours compounds with a hit. Of some 83,000 tested, about 20% had one in any assay.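 In brief: 96-well plates, 48 h treatment, single concentration, percent growth endpoint.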 More than one record can exist for a structure, and the calls need not agree. Active and inactive are the calls of the source. How the source made its calls: active means growth percent below 10; inactive means the rest.

Legend:
Test in all cases: NCI-60 one-dose screen, 48 h (100 = growth as untreated, 0 = no growth, -100 = all killed)
Settings in all cases: 10 µM unless noted
DU-145 prostate = system: DU-145 prostate
K-562 leukemia = system: K-562 leukemia
MALME-3M melanoma = system: MALME-3M melanoma
MDA-MB-231 breast = system: MDA-MB-231 breast
RXF 393 renal = system: RXF 393 renal
SF-268 CNS = system: SF-268 CNS
SF-295 CNS = system: SF-295 CNS
SF-539 CNS = system: SF-539 CNS
UACC-257 melanoma = system: UACC-257 melanoma
M14 melanoma = system: M14 melanoma
HCT-15 colon = system: HCT-15 colon
HT29 colon = system: HT29 colon
SNB-75 CNS = system: SNB-75 CNS
U251 CNS = system: U251 CNS
PC-3 prostate = system: PC-3 prostate
SK-MEL-5 melanoma = system: SK-MEL-5 melanoma
UACC-62 melanoma = system: UACC-62 melanoma
LOX IMVI melanoma = system: LOX IMVI melanoma
SK-MEL-28 melanoma = system: SK-MEL-28 melanoma
SNB-19 CNS = system: SNB-19 CNS

SMILES | growth (DU-145 prostate) | growth (K-562 leukemia) | growth (MALME-3M melanoma) | growth (MDA-MB-231 breast) | growth (RXF 393 renal) | growth (SF-268 CNS) | growth (SF-295 CNS) | growth (SF-539 CNS) | growth (UACC-257 melanoma) | growth (M14 melanoma) | growth (HCT-15 colon) | growth (HT29 colon) | growth (SNB-75 CNS) | growth (U251 CNS) | growth (PC-3 prostate) | growth (SK-MEL-5 melanoma) | growth (UACC-62 melanoma) | growth (LOX IMVI melanoma) | growth (SK-MEL-28 melanoma) | growth (SNB-19 CNS)
CN1CCN(c2ccc3nc(-c4c(N)c5c(F)cccc5[nH]c4=O)[nH]c3c2)CC1 | 33.5% (inactive) and 29.3% (inactive) | -26.6% (active) and -24.4% (active) | 7.87% (active) and -13.5% (active) | 42.4% (inactive) and 52.5% (inactive) | -1.36% (active) and 26.3% (inactive) | 44.7% (inactive) and 48.9% (inactive) | 56.6% (inactive) and 71.6% (inactive) | 6.28% (active) and 11.5% (inactive) | -59.4% (active) and -18.1% (active) | -25.3% (active) and 2.34% (active) | 30.7% (inactive) and 18.7% (inactive) | 1.59% (active) and 10.3% (inactive) | 35.3% (inactive) and 28.4% (inactive) | 34.9% (inactive) and 33.5% (inactive) | 27.2% (inactive) and 38.4% (inactive) | 11.2% (inactive) and 36.3% (inactive) | 46.5% (inactive) and 41% (inactive) | -66.4% (active) and 16.4% (inactive) | -5.34% (active) | –
C/C(=N\NC(=O)c1ccncc1)c1ccccc1O | 40.8% (inactive) and 45.2% (inactive) | 35.6% (inactive) and 35.4% (inactive) | 65.6% (inactive) and 53.4% (inactive) | 34.9% (inactive) and 36.2% (inactive) | 63.6% (inactive) and 75.4% (inactive) | 37.1% (inactive) and 40.5% (inactive) | 40.2% (inactive) and 39.3% (inactive) | 52.9% (inactive) and 30.2% (inactive) | 43.9% (inactive) and 25.1% (inactive) | 27.5% (inactive) and 33.5% (inactive) | 22.8% (inactive) and 23.3% (inactive) | 29.7% (inactive) and 29.1% (inactive) | 89.5% (inactive) and 50.9% (inactive) | 33.8% (inactive) and 33.4% (inactive) | 44.4% (inactive) and 35.8% (inactive) | 38.7% (inactive) and 50% (inactive) | 22% (inactive) and 30.6% (inactive) | 22.5% (inactive) and 10.9% (inactive) | 52.4% (inactive) and 63.1% (inactive) | 47.8% (inactive) and 46.6% (inactive)
CNc1cc(-c2cccc(OC(F)(F)F)c2)nc2ccc(N3CCCC3)cc12 | -43.5% (active) and 6.55% (active) and 12.9% (inactive) | -42.3% (active) and -31.2% (active) and -12.4% (active) | -74.2% (active) and -88.1% (active) and -75.4% (active) | -47.4% (active) and -63.4% (active) and -2.52% (active) | -64.4% (active) and -78.3% (active) and -67.5% (active) | 78.9% (inactive) and 61.6% (inactive) and 55.9% (inactive) | 82.8% (inactive) and -66.4% (active) and -74.5% (active) | -76.6% (active) and -78.4% (active) and -68.4% (active) | 82% (inactive) and -59.4% (active) and -57.4% (active) | -87% (active) and -86.6% (active) and -76.4% (active) | 13.5% (inactive) and -8.32% (active) and 3.05% (active) | 5.99% (active) and 1.66% (active) and 1.06% (active) | 107% (inactive) and 76.5% (inactive) | -42.1% (active) and -81.2% (active) and -79.4% (active) | -72% (active) and 8.8% (active) and 13.1% (inactive) | -77.4% (active) and -88.7% (active) and -70.6% (active) | -71.8% (active) and -74.8% (active) and -72.1% (active) | -64.1% (active) and -93.8% (active) and -90.1% (active) | -66.3% (active) and -82.3% (active) and -64.4% (active) | –
Cc1cccc(/C=C\C(=O)c2ccc(Cl)cc2)c1 | 114% (inactive) and 96.5% (inactive) | 77% (inactive) and 20.5% (inactive) | 92.5% (inactive) | 97.6% (inactive) and 116% (inactive) | 112% (inactive) and 97.8% (inactive) | 102% (inactive) and 92.5% (inactive) | 161% (inactive) and 93.9% (inactive) | 101% (inactive) | 105% (inactive) and 109% (inactive) | 94.3% (inactive) and 91.1% (inactive) | 89.5% (inactive) and 96.6% (inactive) | 84.1% (inactive) and 90.9% (inactive) | 98.9% (inactive) and 115% (inactive) | 80.3% (inactive) and 98.9% (inactive) | 89.6% (inactive) and 83.7% (inactive) | 108% (inactive) and 94.8% (inactive) | 96.8% (inactive) and 103% (inactive) | 89.2% (inactive) and 91.6% (inactive) | 106% (inactive) and 111% (inactive) | –
CC1=C(/C=C/C(C)=C/C=C/C(C)=C/C(=O)O)C(C)(C)CCC1 | 103% (inactive) and 83.3% (inactive) | 108% (inactive) and 89.5% (inactive) | 69.1% (inactive) and 35.6% (inactive) and 70.6% (inactive) | 78.1% (inactive) and 82.2% (inactive) and 85.1% (inactive) | 94.2% (inactive) and 89.6% (inactive) and 91.3% (inactive) | 91.7% (inactive) and 92.9% (inactive) and 101% (inactive) | 69.3% (inactive) and 88.1% (inactive) and 114% (inactive) | 88.7% (inactive) and 62.2% (inactive) and 86.1% (inactive) | 94.7% (inactive) and 82.5% (inactive) and 93.9% (inactive) | 109% (inactive) and 95.3% (inactive) and 91.5% (inactive) | 91.4% (inactive) and 81.1% (inactive) and 92% (inactive) | 88.7% (inactive) and 89.2% (inactive) and 96% (inactive) | 122% (inactive) and 72.2% (inactive) and 79.7% (inactive) | 83.2% (inactive) and 87.1% (inactive) and 90.4% (inactive) | 88.3% (inactive) and 89.7% (inactive) and 101% (inactive) | 83.5% (inactive) and 86.5% (inactive) and 99.3% (inactive) | 73.2% (inactive) and 80.4% (inactive) and 61.3% (inactive) | 91% (inactive) and 85.3% (inactive) and 89.9% (inactive) | 109% (inactive) and 116% (inactive) | –
CC1=CCC2CC1C2(C)C (centres undefined) | 98.6% (inactive) and 112% (inactive) | 102% (inactive) and 98.4% (inactive) | 101% (inactive) and 127% (inactive) | 95.8% (inactive) and 96.9% (inactive) | 102% (inactive) and 71% (inactive) | 115% (inactive) and 94.1% (inactive) | 94.2% (inactive) and 106% (inactive) | 102% (inactive) | -8.84% (active) and 108% (inactive) | 98.3% (inactive) and 90.3% (inactive) | 99.5% (inactive) and 94% (inactive) | 114% (inactive) and 105% (inactive) | 102% (inactive) and 90.3% (inactive) | – | 101% (inactive) and 89.5% (inactive) | 102% (inactive) and 87.7% (inactive) | 97% (inactive) and 93.6% (inactive) | 93.4% (inactive) and 88.6% (inactive) | 97.5% (inactive) and 102% (inactive) | 95.8% (inactive) and 101% (inactive)
Cc1cc(O)c(C(C)C)cc1S(=O)(=O)O (tested in a mixture with another compound) | 120% (inactive) and 5.68% (active) and 115% (inactive) | 111% (inactive) and 3.5% (active) and 104% (inactive) | 99.7% (inactive) and 47.1% (inactive) and 93.1% (inactive) | 107% (inactive) and 10.3% (inactive) and 90.1% (inactive) | 97.3% (inactive) and 8.53% (active) and 118% (inactive) | 101% (inactive) and 22% (inactive) and 109% (inactive) | 101% (inactive) and 77.7% (inactive) | 93.1% (inactive) and 4.98% (active) and 94.7% (inactive) | 92.6% (inactive) and 40.4% (inactive) and 94.9% (inactive) | 91.5% (inactive) and -39.1% (active) and 106% (inactive) | 96.7% (inactive) and 7.09% (active) and 99.5% (inactive) | 100% (inactive) and -3.9% (active) and 109% (inactive) | 84.1% (inactive) and 10.4% (inactive) and 80.2% (inactive) | – | 96.1% (inactive) and 19.8% (inactive) and 81.7% (inactive) | 96.6% (inactive) and -34% (active) and 99.9% (inactive) | 87.4% (inactive) and 32.5% (inactive) and 91.3% (inactive) | 92.1% (inactive) and 0.911% (active) and 107% (inactive) | 110% (inactive) and 40.6% (inactive) and 107% (inactive) | 103% (inactive) and 35.4% (inactive) and 100% (inactive)
